TEAD-YAP inh: TEAD-YAP interaction inhibition, primary screen, TEAD-YAP interaction inhibitor project, luminescence, HEK-TIYL cells | TEAD-Gal4/YAP UAS-luciferase luminescence | inhibition, % at 9.12 µM | 640,000 tested, 1.4% active; in the data active = inhibition above about 32%;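 note: 0% = median of test compound wells and 100% = reference inhibitor wells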
GPR151 ag: activators of human GPR151, primary screen, cell-based, PathHunter beta-arrestin, luminescence. 650,000 tested, 1% active. G-protein coupled receptor 151 (Homo sapiens), Q8TDV0. AID 1508602, 2020. activation, % at 11.2 µM. PathHunter beta-arrestin GPR151 cells; in the data active = activation above about 4.9%;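 note: 0% = median of compound wells and 100% = cells with positive control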
MITF primary: MITF inhibitors, primary screen, biochemical, AlphaScreen, human; 650,000 tested, 0.91% active; AlphaScreen MITF homodimerization, bead proximity signal; inhibition, % at 2.6 µM; in the data active = inhibition above about 50%;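 note: 0% = vehicle wells with protein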
FBW7 act: FBW7 E3 ligase activators, primary screen, biochemical, AlphaScreen, human | AlphaScreen FBW7–phospho-cyclin E peptide binding, activator screen | normalized activity (activation), % at 26.1 µM | F-box/WD repeat-containing protein 7 (Homo sapiens), Q969H0 | 650,000 tested, 0.13% active | AID 1259310, 2017; in the data active = normalized activity above about 1.9%;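 note: purified mutant Fbw7 with reduced substrate affinity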
Target sequence (Q969H0 whole entry, looked up): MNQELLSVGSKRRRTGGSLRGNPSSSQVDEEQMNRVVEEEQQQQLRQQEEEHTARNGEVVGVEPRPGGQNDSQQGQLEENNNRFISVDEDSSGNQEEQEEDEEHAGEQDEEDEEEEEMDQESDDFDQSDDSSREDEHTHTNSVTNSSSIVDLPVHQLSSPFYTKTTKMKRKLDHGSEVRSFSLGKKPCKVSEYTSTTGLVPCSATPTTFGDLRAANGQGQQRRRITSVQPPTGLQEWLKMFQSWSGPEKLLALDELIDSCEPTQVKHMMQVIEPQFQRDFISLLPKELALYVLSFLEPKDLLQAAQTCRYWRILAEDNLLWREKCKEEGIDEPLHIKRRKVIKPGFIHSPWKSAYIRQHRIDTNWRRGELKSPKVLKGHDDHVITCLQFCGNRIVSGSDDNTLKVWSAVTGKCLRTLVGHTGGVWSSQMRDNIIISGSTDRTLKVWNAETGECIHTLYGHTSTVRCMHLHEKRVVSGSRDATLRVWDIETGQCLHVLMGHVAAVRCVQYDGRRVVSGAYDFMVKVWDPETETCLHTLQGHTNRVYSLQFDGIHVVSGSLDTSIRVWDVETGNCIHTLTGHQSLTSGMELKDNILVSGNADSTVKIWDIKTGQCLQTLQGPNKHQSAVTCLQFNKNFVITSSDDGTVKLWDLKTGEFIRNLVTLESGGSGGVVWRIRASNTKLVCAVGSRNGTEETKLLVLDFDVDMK
The depositor's hits bear a star. Shown are actives, neighbours in structure and some others; about 3.4% of the full set was active somewhere.

SMILES	TEAD-YAP inh	GPR151 ag	MITF primary	FBW7 act
COc1cc(C(Nc2ccccn2)c2ccc3ccc(C)nc3c2O)cc(OC)c1O (stereo not drawn)	32.6*	-0.5	19.1	-0.3
CC(NC(=O)COC(=O)CCOc1ccccc1)C1CC2CCC1C2 (stereo not drawn)	-1.8	-2.5	6.7	0.0
COc1ccc(C(Nc2ccccn2)c2ccc3cccnc3c2O)cc1 (stereo not drawn)	86.3*	0.6	35.6	-0.6
O=S(=O)(c1ccccc1)c1nc(-c2cccs2)oc1NCCN1CCOCC1	4.3	4.9	13.3	0.1
Cc1cc(-c2cccc3[nH]c(C(F)(F)F)nc23)nn1C(=O)c1cccnc1	63.3*	3.0	-0.7	-0.2
Cn1c2ccccc2c2nnc(SCC(=O)Nc3ncc([N+](=O)[O-])s3)nc21	-3.3	0.0	-8.8	-0.1
CCC[C@@H]1NC(=O)[C@@H]2C[C@H](NC(=O)N[C@@H](C)c3ccccc3)CN2C1=O	-4.9	-0.9	-10.8	0.1
O=C(NCc1ccc2c(c1)OCO2)C1CCC(Cn2c(=S)[nH]c3ccsc3c2=O)CC1 (stereo not drawn)	-2.6	-0.7	4.8	0.0
COc1cccc(NC(=O)C2(c3ccc(OC)c(OC)c3)CCCC2)c1	-12.9	0.4	-0.1	-0.1
COc1cccc(-c2cnn3c(Nc4ccc(OC)nc4)ccnc23)c1	-53.9	-3.1	4.3	0.1
COc1ccc(C(=O)Nc2sc3c(c2C#N)CCC3)cc1	37.3*	-0.2	0.2	0.1
Cn1cccc1/C=C(\C(=O)c1ccccc1)N1C=CC=CC1=C(C#N)C#N	61.2*	-0.4	-5.0	-0.1
CCc1nn(CC(=O)C(C)(C)C)c(=O)c2cc3ccsc3n12	2.4	-1.0	-4.4	17.0*
O=C(O)C(Cc1c[nH]c2ccccc12)N1C(=O)C2C3C=CC(C3)C2C1=O (stereo not drawn)	1.2	1.2	-10.0	0.1
c1cc(-n2cnc3c(NC4CC4)nc(NCCN4CCOCC4)nc32)cs1	41.0*	1.0	13.9	0.3
Cc1cccc(OCCOCCNCCN)c1C	1.1	0.2	8.5	0.0
COCCNC(=O)c1cccc([N+](=O)[O-])c1	7.2	0.9	5.6	0.0
O=C1c2oc3ccccc3c(=O)c2C(c2cccc(Oc3ccccc3)c2)N1CCCO (stereo not drawn)	10.0	-0.8	-1.5	-0.3
COCCN(CCOC)S(=O)(=O)c1ccc(C(=O)Nc2nc(-c3ccc(C)cc3C)cs2)cc1	35.9*	0.8	-2.9	-0.3
COC(=O)CNS(=O)(=O)Nc1ccc(-c2nc3ccc(C)cc3s2)cc1	67.4*	-5.5	8.8	-0.1
CN(C)C(=O)N1CCN(c2cccc(C(F)(F)F)c2)CC1	8.2	-0.5	12.3	0.3
COc1cc(NC(=O)c2cccc(-n3cc(NC(=O)Nc4ccccc4)cn3)c2)cc(OC)c1OC	36.6*	0.4	1.0	-0.1
CN(C)c1ccc(N2C(=O)CSC2=S)cc1	5.6	0.2	53.5*	-0.5
COc1cc(C(=O)Nc2nc(-c3ccc(C)cc3C)cs2)cc(OC)c1OC	32.3*	1.0	4.0	-0.1
CCOc1ccccc1Nc1c(-c2ccccc2)c(=O)c1=O	-7.5	-0.8	-0.8	0.5
SMILES	TEAD-YAP inh	GPR151 ag	MITF primary	FBW7 act
O=C(c1cc(-c2cccc(O)c2)on1)N1CCOCC1	64.7*	-4.9	14.8	0.1
O=C(N/N=C/c1ccc(O)cc1)c1cc(O)c(O)c(O)c1	8.4	-0.3	59.3*	-0.2
Nc1ccc(NC(=O)CN2CCCCC2)cc1	6.0	-0.2	2.5	2.0*
CCCCNC(=O)C(=O)Nc1cccc(F)c1	-44.9	-2.1	-1.9	0.0
COc1cccc(C2=N/C(=C/c3ccc([N+](=O)[O-])cc3)C(=O)O2)c1	5.8	-0.3	11.8	0.1
CCC(=O)Nc1ccc(N2CCCC2)c(Cl)c1	-14.1	-1.4	8.2	0.1
N/C(=N\OC(=O)c1ccccc1Br)c1ccccn1	66.3*	-7.4	15.4	0.2
CC(=O)OC[C@H]1O[C@@H](Oc2ccc(C)cc2)[C@H](OC(C)=O)[C@@H](OC(C)=O)[C@@H]1OC(C)=O	1.7	0.7	11.0	-0.1
CC(=O)Nc1cccc(-c2cnc3c(NCC4CC4)nccn23)c1	79.8*	-1.2	7.4	-0.6
Cc1nc2ccccc2c2nn(CC(=O)NCc3ccco3)c(=O)n12	-0.2	-0.4	43.0	0.9
COc1cccc(/C=c2\sc3nc4ccccc4n3c2=O)c1	45.0*	0.8	6.9	-0.8
Oc1ccc(CCNc2nc(Nc3ccc4ncccc4c3)nc3c2ncn3-c2ccccc2)cc1	45.6*	0.5	1.0	0.0
CCOC(=O)c1ccc(OCC2c3cc(OC)c(OC)cc3CCN2C(=O)c2ccc(OCC)c(OCC)c2)cc1 (stereo not drawn)	4.0	-0.1	-4.5	0.0
CC(C)c1ccc2oc(-c3ccc(N)cc3)nc2c1	80.3*	-0.6	0.0	0.2
O=C(/C=C/c1ccccc1Cl)NCc1ccco1	-26.8	-0.3	11.4	0.0
OCc1ccc(-c2ncn(-c3ccc(Nc4nccc(-c5cc(F)cc(N6CCOCC6)c5)n4)cc3)n2)nc1	82.5*	0.2	-0.8	-0.1
COC(=O)c1ccc2nc(Nc3nc4c(OC)cccc4s3)sc2c1	73.3*	-1.9	6.5	0.8
O=C(NC1CCCC1)c1ccc2c(c1)NC(=O)C(CSCc1c(F)cccc1Cl)N2 (stereo not drawn)	3.1	0.4	-7.3	-0.2
CCCCC(=O)NCCNc1nc(C)nc2sc3c(c12)CCCC3	33.3*	0.7	10.2	0.3
CCOc1cc(N2CCOCC2)c(OCC)cc1NC(=O)CN1CCCC1	-2.9	0.1	83.2*	-0.6
CC(=O)Nc1ccc(NC(=O)CCn2c(=S)oc3ccccc32)cc1	-2.4	0.4	7.5	1.0
CN1CCN(/N=C/c2ccc(O)c(O)c2)CC1	8.4	2.1	79.3*	-0.1
Clc1ccc(CN2CCN(/N=C/c3c(Cl)nc4sccn34)CC2)cc1	39.9*	2.2	8.7	-0.2
Oc1ccc(CCNc2nc(-c3ccc(N4CCOCC4)nc3)nc3c2ncn3-c2ccsc2)cc1	65.0*	-0.4	-10.3	0.2
CC(C)CC(=O)N1CCN(C(=O)c2cccs2)CC1	5.9	-0.7	7.3	0.1
Cc1ccc(N2C(=O)CC(c3ccccc3)C3=C2CC(C)(C)CC3=O)cc1 (stereo not drawn)	10.5	-2.0	10.7	-0.4
CC1N(C)c2cc(S(=O)(=O)O)ccc2C1(C)C (stereo not drawn)	10.6	2.4	6.3	-0.3

From PubChem
